# The full data set covers some 7,900 targets. This sample favours those with a hit. About 0.6% of all pairs of compound and target were hits. Unmarked numbers belong to inactive results.
# Tests used:
# Assay in all cases: log2 fold change, soluble protein after heating vs DMSO (PISA); higher = thermal stabilisation; K562 cells, 10 uM, 30 min; active = over 0.2 and 3.5 SD of the protein, either way, in both replicates (recomputed)
# [1] = compound: CS(=O)(=O)c1ccc(-c2cnc(N)c(C(=O)Nc3ccccc3)n2)cc1
# How it was run: (§1)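 For each measurement, 10 μM compound was applied for 30 min to K562 cells at 2×10^6 cells/mL. Aliquots were heated for 3 min across 48°C-58°C, pooled, and extracted in PBS with 0.5% NP-40 at 4°C; the supernatant after 21,000xg for 90 min was soluble protein. This was quantified by TMTpro 16plex LC-MS/MS with channel sums equalised, and thermal stability was reported relative to control samples from duplicates, on a log2 fold-change scale.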
# crizotinib = compound: C[C@@H](Oc1cc(-c2cnn(C3CCNCC3)c2)cnc1N)c1c(Cl)ccc(F)c1Cl [crizotinib]
# How it was run: as §1
# [2] = compound: C[C@@H]1COCCN1C2=NC(=NC(=C2)C3(CC3)S(=O)(=O)C)C4=C5C=CNC5=CC=C4
# How it was run: as §1
# [3] = compound: C[C@H](C1=CC=C(C=C1)C(=O)NC2=C3C=CNC3=NC=C2)N
# How it was run: as §1
# duvelisib = compound: C[C@H](Nc1ncnc2nc[nH]c12)c1cc2cccc(Cl)c2c(=O)n1-c1ccccc1 [duvelisib]
# How it was run: as §1
# gandotinib = compound: Cc1cc(Nc2cc(CN3CCOCC3)c3nc(C)c(Cc4ccc(Cl)cc4F)n3n2)n[nH]1 [gandotinib]
# How it was run: as §1
# tozasertib = compound: Cc1cc(Nc2cc(N3CCN(C)CC3)nc(Sc3ccc(NC(=O)C4CC4)cc3)n2)n[nH]1 [tozasertib]
# How it was run: as §1
# [4] = compound: Cc1cc(SCc2sc(-c3ccc(C(F)(F)F)cc3)nc2C)ccc1OCC(=O)O
# How it was run: as §1
# doramapimod = compound: Cc1ccc(-n2nc(C(C)(C)C)cc2NC(=O)Nc2ccc(OCCN3CCOCC3)c3ccccc23)cc1 [doramapimod]
# How it was run: as §1
# ispinesib = compound: Cc1ccc(C(=O)N(CCCN)[C@@H](c2nc3cc(Cl)ccc3c(=O)n2Cc2ccccc2)C(C)C)cc1 [ispinesib]
# How it was run: as §1
# UniProt Q9BQI3, sequence (Q9BQI3 whole entry, looked up): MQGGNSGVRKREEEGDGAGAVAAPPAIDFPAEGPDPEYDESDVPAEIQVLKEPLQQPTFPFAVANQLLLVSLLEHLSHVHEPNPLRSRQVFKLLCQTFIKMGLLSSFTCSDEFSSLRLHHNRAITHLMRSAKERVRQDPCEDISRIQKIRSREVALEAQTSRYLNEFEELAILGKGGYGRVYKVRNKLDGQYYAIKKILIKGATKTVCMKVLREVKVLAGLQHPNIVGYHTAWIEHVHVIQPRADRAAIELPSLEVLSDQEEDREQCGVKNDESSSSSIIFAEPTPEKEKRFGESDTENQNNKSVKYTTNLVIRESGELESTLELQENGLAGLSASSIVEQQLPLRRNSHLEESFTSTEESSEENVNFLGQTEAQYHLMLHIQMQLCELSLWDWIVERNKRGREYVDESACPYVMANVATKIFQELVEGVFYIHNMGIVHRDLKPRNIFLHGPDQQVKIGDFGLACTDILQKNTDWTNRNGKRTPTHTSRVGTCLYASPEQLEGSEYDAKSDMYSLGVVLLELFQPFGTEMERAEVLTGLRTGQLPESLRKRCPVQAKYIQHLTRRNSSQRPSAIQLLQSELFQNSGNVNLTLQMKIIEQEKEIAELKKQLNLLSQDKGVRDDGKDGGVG
# UniProt Q13409, sequence (Q13409 whole entry, looked up): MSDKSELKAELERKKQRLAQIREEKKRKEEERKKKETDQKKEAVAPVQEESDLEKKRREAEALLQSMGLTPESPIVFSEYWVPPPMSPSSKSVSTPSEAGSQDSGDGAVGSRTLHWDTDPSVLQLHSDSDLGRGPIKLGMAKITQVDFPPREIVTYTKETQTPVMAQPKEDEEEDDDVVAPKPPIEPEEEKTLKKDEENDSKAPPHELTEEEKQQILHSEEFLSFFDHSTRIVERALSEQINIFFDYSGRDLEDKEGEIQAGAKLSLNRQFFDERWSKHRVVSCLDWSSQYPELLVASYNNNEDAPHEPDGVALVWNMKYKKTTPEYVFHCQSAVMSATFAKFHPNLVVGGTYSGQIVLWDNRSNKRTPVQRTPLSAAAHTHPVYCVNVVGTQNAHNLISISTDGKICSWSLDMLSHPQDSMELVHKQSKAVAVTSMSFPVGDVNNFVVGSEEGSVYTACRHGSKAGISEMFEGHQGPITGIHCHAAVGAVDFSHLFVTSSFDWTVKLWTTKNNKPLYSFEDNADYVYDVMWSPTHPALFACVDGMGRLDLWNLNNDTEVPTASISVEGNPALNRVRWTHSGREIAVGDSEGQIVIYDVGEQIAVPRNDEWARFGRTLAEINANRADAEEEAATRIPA
# UniProt P13498, sequence (P13498 whole entry, looked up): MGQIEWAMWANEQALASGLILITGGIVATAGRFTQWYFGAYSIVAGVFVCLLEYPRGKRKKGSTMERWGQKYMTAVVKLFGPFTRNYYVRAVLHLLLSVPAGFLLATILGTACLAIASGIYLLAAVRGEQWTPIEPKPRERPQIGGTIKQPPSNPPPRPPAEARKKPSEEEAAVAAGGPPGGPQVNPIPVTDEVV
# UniProt Q9NXF7, sequence (Q9NXF7 whole entry, looked up): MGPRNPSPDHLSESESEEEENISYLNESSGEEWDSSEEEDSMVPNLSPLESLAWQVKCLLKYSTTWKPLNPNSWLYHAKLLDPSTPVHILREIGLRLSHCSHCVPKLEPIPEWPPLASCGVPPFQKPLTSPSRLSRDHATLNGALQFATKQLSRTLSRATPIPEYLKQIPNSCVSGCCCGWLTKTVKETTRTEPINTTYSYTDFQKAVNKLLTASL
# UniProt Q01780, sequence (Q01780 whole entry, looked up): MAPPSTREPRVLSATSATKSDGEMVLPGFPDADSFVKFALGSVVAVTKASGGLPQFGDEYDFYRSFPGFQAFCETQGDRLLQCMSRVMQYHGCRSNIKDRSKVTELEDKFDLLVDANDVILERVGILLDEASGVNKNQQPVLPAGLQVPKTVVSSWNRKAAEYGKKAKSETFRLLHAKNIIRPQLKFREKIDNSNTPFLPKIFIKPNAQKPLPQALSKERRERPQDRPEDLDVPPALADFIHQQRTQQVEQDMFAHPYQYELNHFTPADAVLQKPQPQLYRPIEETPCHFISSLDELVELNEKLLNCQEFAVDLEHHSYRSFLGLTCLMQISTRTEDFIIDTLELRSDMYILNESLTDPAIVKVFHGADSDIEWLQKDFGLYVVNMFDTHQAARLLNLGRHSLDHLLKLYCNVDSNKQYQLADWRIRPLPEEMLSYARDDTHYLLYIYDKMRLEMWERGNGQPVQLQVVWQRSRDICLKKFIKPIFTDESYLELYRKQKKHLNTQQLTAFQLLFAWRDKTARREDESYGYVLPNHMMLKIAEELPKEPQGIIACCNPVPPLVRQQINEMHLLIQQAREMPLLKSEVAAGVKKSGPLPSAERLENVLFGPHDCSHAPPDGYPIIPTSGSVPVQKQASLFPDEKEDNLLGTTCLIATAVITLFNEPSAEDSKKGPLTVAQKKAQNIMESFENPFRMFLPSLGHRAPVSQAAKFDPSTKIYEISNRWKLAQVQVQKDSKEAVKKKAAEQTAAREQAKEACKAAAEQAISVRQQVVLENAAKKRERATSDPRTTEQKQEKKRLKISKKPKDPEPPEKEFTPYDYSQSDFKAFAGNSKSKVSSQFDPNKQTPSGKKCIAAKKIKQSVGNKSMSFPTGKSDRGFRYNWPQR
# UniProt Q96DF8, sequence (Q96DF8 whole entry, looked up): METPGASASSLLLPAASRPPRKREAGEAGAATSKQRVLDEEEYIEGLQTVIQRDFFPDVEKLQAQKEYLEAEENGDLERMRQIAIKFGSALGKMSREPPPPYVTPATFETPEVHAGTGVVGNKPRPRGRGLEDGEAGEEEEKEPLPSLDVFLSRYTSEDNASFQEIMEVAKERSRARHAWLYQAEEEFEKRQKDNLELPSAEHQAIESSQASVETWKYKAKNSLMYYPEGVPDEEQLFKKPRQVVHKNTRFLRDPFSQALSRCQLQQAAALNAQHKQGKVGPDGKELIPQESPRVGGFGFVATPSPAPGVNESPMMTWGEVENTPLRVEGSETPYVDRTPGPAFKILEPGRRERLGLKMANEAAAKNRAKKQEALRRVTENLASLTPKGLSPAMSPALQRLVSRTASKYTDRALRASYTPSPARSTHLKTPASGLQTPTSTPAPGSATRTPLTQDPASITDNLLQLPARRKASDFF
# UniProt Q9NRY5, sequence (Q9NRY5 whole entry, looked up): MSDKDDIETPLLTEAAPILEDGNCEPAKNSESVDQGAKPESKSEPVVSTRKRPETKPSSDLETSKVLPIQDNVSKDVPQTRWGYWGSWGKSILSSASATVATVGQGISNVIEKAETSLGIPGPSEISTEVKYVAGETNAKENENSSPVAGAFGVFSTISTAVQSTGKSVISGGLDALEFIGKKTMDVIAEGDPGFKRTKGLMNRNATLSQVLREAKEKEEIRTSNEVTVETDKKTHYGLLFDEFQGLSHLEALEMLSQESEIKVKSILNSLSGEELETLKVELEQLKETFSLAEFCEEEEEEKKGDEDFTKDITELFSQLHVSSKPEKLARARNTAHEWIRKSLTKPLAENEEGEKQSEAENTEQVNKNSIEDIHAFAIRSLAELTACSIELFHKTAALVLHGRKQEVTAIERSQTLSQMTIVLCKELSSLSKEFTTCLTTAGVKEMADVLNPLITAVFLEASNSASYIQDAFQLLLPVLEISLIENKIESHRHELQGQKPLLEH
# UniProt Q7L576, sequence (Q7L576 whole entry, looked up): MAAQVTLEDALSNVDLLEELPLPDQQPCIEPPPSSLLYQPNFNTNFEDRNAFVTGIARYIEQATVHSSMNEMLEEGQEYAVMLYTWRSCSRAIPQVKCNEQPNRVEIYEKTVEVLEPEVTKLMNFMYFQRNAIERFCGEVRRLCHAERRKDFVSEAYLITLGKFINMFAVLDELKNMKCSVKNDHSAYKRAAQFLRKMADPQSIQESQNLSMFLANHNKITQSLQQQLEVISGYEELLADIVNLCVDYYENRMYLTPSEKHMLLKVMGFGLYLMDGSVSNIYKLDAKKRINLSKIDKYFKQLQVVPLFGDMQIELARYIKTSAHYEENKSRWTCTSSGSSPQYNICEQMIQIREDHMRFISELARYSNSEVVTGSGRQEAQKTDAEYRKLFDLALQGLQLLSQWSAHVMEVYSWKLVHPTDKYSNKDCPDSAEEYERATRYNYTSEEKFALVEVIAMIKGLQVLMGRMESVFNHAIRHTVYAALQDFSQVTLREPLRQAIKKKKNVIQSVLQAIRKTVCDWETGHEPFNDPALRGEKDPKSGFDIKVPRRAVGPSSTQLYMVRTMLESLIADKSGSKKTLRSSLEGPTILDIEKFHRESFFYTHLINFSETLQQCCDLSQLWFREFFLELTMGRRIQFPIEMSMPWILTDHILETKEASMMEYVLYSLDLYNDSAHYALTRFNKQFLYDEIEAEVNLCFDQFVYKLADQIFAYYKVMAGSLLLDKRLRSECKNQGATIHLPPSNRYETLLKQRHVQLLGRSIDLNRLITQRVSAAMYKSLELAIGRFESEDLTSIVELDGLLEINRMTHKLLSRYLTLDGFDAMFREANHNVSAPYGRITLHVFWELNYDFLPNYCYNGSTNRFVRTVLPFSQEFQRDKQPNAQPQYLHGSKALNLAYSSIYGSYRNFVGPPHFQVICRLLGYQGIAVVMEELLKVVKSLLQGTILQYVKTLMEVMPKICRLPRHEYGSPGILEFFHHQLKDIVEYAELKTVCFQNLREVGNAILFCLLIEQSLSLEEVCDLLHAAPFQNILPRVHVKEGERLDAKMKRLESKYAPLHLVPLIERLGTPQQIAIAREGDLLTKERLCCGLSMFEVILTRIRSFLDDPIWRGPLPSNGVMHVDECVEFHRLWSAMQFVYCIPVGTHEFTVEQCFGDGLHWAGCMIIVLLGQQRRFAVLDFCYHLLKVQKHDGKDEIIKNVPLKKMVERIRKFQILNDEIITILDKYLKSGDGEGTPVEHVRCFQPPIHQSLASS
Target,log2 fold change [1],log2 fold change (crizotinib),log2 fold change [2],log2 fold change [3],log2 fold change (duvelisib),log2 fold change (gandotinib),log2 fold change (tozasertib),log2 fold change [4],log2 fold change (doramapimod),log2 fold change (ispinesib)
CYBA (UniProt P13498),0.069,-0.108,0.024,-0.045,0.05,-0.231,-0.043,0.04,0.01,-0.488 (active)
FAM160B1 (UniProt Q5W0V3),0.015,-0.119,0.06,-0.003,0.117,-0.217,0.003,0.049,-0.018,-0.125
CYFIP1 (UniProt Q7L576),0.038,-0.029,0.063,-0.042,0.031,-0.079,0,0.038,-0.026,0.031
DYNC1I2 isoform 5 (UniProt Q13409),0.026,0.055,-0.035,-0.007,0.019,0.027,-0.022,-0.007,-0.011,0.028
DYRK1A isoform 2 (UniProt Q13627),0.008,-0.181,0.045,-0.107,-0.025,-0.102,-0.051,0.042,0.014,-0.059
FAM114A2 (UniProt Q9NRY5),-0.005,-0.197,0.026,-0.026,0.014,-0.06,0.002,0.011,-0.052,-0.096
EBNA1BP2 (UniProt Q99848),-0.013,-0.025,-0.236,0.394,-0.138,0.104,0.191,0.025,0.282,0.21
EXOSC10 (UniProt Q01780),0.126,0.043,0.063,-0.015,0.09,0.527,-0.118,-0.138,0.097,-0.441
DCAF16 (UniProt Q9NXF7),0.058,0.001,0.176,-0.103,0.054,0.069,0.079,0.17,-0.005,0.036
FAM118A (UniProt Q9NWS6),-0.028,-0.112,0.044,0.036,-0.006,-0.44,-0.088,0.097,-0.02,0.034
ESS2 (UniProt Q96DF8),-0.081,-0.079,0.016,0.031,-0.069,0.004,-0.029,-0.044,0.02,-0.053
EIF2AK1 (UniProt Q9BQI3),0.023,0.015,0.015,0.045,-0.007,0.137,-0.028,0.053,0.068,-0.024
"FADS1, A0A0A0MR51",0.096,-0.049,-0.019,-0.026,0.016,0.434 (active),-0.011,-0.007,0,-0.252 (active)
EDC3 (UniProt Q96F86),0.002,-0.237,-0.439 (active),-0.014,-0.14,-0.023,-0.025,0.066,0.05,-0.121
DNAH5 (UniProt Q8TE73),0.049,0.145,-0.007,-0.076,0.117,0.013,0.082,-0.052,-0.031,0.057

# From the supplement of paper PMC10849652
